Measurements as given in PubChem BioAssay (Tox21).
Results filed as inconclusive are left out. Entries that show only a call come without a potency. The source made the active and inactive calls. Calls come from the whole dose curve; as a rule, active = well fitted activation curve with a large enough effect in the signal ratio in the repeat runs (not every such curve was filed as active); inconclusive = weak or mixed curves, or effect the other way; inactive = flat fitted curve, though single readings scatter; the % refers to the signal ratio.

Target: Estrogen receptor beta (Homo sapiens) (UniProt Q92731)
Test: qHTS assay to identify small molecule agonists of the estrogen receptor beta (ER-beta) signaling pathway (AID 1259377)
Settings: ER-beta-UAS-bla HEK293T, beta-lactamase FRET ratio, 16 h; series mostly up to 92.4 µM
Description: U.S. Tox21 Program National Center for Advancing Translational Sciences [NCATS] NIH Chemical Genomics Center [NCGC] U.S. Environmental Protection Agency [EPA] National Institutes of Environmental Health Sciences [NIEHS] National Toxicology Program [NTP] U.S. Food and Drug Administration [FDA] Tox21 Assay Overview: Estrogen receptor (ER), a nuclear hormone receptor, plays an important role in development, metabolic homeostasis and reproduction. Two subtypes of ER, ER-alpha and ER-beta, have similar expression patterns with some uniqueness in both types. Endocrine disrupting chemicals (EDCs) and their interactions with steroid hormone receptors like ER causes disruption of normal endocrine function. To identify the compounds that activate ER signaling, an ER beta-UAS-bla GripTite cell line (Life technologies, Madison, WI, USA) containing a beta-lactamase reporter gene under the control of an Upstream Activator Sequence (UAS) was used to screen Tox21 10K compound library.
Tox21 Assay Protocol Summary: ER-beta-UAS-bla HEK293T cells were dispensed at 2,000 cells/5 uL of assay medium containing 2% charcoal stripped FBS per well into black wall/clear-bottom 1536-well plates using a Multidrop Combi (ThermoFisher Scientific, Waltham, MA) dispenser. After the assay plates were incubated at a 37C and 5% CO2 for 6 hr, 23 nL of compounds dissolved in DMSO, positive controls or DMSO only was transferred to the assay plate by a Pintool station (Kalypsys, San Diego, CA). The plates were incubated at 37C and 5% CO2 for 16 hr. Then 1 uL of LiveBLAzerTM B/G FRET substrate was added using a BioRAPTR FRD (Flying Reagent Dispenser, Aurora Discovery, San Diego, CA). After the plates were incubated at room temperature for 2 hours, fluorescence intensity was measured by an Envision plate reader (PerkinElmer, Shelton, CT).

Chain of Estrogen receptor beta (Homo sapiens) (Q92731 whole entry, looked up): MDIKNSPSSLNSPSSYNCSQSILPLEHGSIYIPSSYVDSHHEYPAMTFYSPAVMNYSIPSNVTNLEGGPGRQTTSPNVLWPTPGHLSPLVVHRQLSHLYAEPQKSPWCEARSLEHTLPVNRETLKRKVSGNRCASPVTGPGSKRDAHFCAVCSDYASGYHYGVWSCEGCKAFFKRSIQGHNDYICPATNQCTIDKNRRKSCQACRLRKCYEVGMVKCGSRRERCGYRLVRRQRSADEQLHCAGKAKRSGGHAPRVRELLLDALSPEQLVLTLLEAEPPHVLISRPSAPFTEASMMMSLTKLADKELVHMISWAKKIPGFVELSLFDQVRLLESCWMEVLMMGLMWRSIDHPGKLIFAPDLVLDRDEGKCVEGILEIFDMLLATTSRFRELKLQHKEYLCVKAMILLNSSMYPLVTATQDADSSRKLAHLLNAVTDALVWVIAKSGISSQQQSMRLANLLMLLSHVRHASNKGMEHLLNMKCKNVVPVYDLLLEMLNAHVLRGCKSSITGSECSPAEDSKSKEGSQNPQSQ

Row | SMILES | Potency
1 | CCCCCCCCC(CO)CCCCCC (stereo not given) | inactive
2 | C=Cc1c(C)c2cc3[nH]c(cc4nc(cc5nc(cc1[nH]2)C(C)=C5CCC(=O)O)C(CCC(=O)O)=C4C)c(C)c3C=C | inactive
3 | CCOC(=O)C1=C(C)NC(C)=C(C(=O)OC)C1c1cccc([N+](=O)[O-])c1 (stereo not given) | inactive
4 | C[C@H](CCC(=O)O)[C@H]1CC[C@H]2[C@@H]3[C@H](O)C[C@@H]4C[C@H](O)CC[C@]4(C)[C@H]3CC[C@]12C | inactive
5 | CC(=O)N(CC(=O)N(C)C)c1ccccc1 | inactive
6 | CCOC(=O)[C@H](CCc1ccccc1)N[C@H]1CCc2ccccc2N(CC(=O)O)C1=O | inactive
7 | CC[C@H](C)[C@@H](C(=O)O)n1sc2ccccc2c1=O | inactive
8 | Cc1cc(CC(=O)O)c(C)n1-c1ccc(Cl)cc1 | inactive
9 | Cn1c(=O)c2c(ncn2CC(O)CO)n(C)c1=O (stereo not given) | inactive
10 | Cc1cccc(C(C)(C)C)c1O | inactive
11 | COCCCCCCCCOCCC[Si](C)(O[Si](C)(C)C)O[Si](C)(C)C | inactive
12 | O=C(O)/C=C/c1cnc[nH]1 | inactive
13 | CC(C)CCCCCCOC(=O)c1ccc(C(=O)OCCCCCCC(C)C)c(C(=O)OCCCCCCC(C)C)c1 | inactive
14 | O=[N+]([O-])c1cccc(Cl)c1Cl | inactive
15 | c1ccc(CNCc2ccccc2)cc1 | inactive
16 | CC(O)C1CCCCC1 (stereo not given) | inactive
17 | C=C(C)C(=O)OC(C)C | inactive
18 | COC(=O)CSc1cc(N=c2sc(=O)n3n2CCCC3)c(F)cc1Cl | inactive
19 | O=C1Nc2cc(Cl)ccc2Oc2ccccc21 | inactive
20 | CN(C)CCCNCCCN | inactive

Row | SMILES | Potency
21 | O=C(O)C(c1ccc(Cl)cc1)c1ccc(Cl)cc1 | inactive
22 | OCCC1CCCCN1 (stereo not given) | inactive
23 | c1ccc(OCc2ccc(CCCN3CCOCC3)cc2)cc1 | inactive
24 | CCc1nn(C2CCCCC2)c2cc(C3(C#N)CCC(C(=O)O)CC3)ccc12 (stereo not given) | inactive
25 | CC/C(=C\C(=N/O)C(N)=O)C(C)[N+](=O)[O-] (stereo not given) | inactive
26 | C=C(C)C(=O)OCCN(C)C | inactive
27 | CCN(CC)C(C)=O | inactive
28 | O=C(O)COC(=O)Cc1ccccc1Nc1c(Cl)cccc1Cl | inactive
29 | Cc1ccc(O)c([C@H](CCN(C(C)C)C(C)C)c2ccccc2)c1 | inactive
30 | Nc1nc(CC(=O)O)cs1 | inactive
31 | CC(C)c1cccc(C(C)C)c1NC(=O)NS(=O)(=O)c1cc(C(C)(C)O)co1 | inactive
32 | CCOc1ccc(NC(=O)CC(C)=O)cc1 | inactive
33 | CCN1CCC[C@H]1CNC(=O)c1c(OC)ccc(Br)c1OC | inactive
34 | COCCOCCOCCOCCOC | inactive
35 | CCCCCCCCCCCCCCC1CO1 (stereo not given) | inactive
36 | C=CC(=O)OCC(C)OCC(C)OCC(C)OC(=O)C=C (stereo not given) | inactive
37 | C=CCCCCCC | inactive
38 | O=c1[nH]cnc2ccccc12 | inactive
39 | Cn1c(NCCN(CCO)CCCc2ccc([N+](=O)[O-])cc2)cc(=O)n(C)c1=O | inactive
40 | CC[C@H](C)[C@H](N)C(=O)O | inactive
